Drawing on the supplement of paper PMC8253809, this text covers growth inhibition for 39 compounds.

Where “and” joins values, the source holds several entries; their conditions need not be identical. Equal values may be shown once.

The first assay relates to SUDIPGVI (diffuse intrinsic pontine glioma line)
The assay can be described thus: growth inhibition (% activity, log2 RLU normalised to DMSO / staurosporine); higher = more growth inhibition. The following applies: 33 µM. The procedure, abridged: (§1)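 The growth-inhibition value comes from CellTiter-Glo luminescence, log2-transformed, normalised per plate to % activity between solvent and positive control wells, and taken as the median over replicates. Treatment of pHGG cell lines and H9-derived neural stem cells with approved drugs was at a single final concentration of about 33 μM, in triplicate, for 7 days at 37 °C, 5% CO2.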
With `CC(NC(C)(C)C)C(=O)c1cccc(Cl)c1` (configuration not stated), the growth inhibition was -0.145%.
The same measure, in the same setting: the figure for `C=CCN.ClCC1CO1` (configuration not stated) is 1.49%; for `CC(O)(CS(=O)(=O)c1ccc(F)cc1)C(=O)Nc1ccc(C#N)c(C(F)(F)F)c1` (configuration not stated) it is 2.38%.
The same measure, in the same setting: the figure for `C[C@]12CCC(=O)C=C1C=C[C@@H]1[C@@H]2CC[C@@]2(C)[C@H]1CC[C@@]2(O)CCC(=O)O` is -0.451%; for `Cc1c(N)nc(C(CC(N)=O)NCC(N)C(N)=O)nc1C(=O)NC(C(=O)NC(C)C(O)C(C)C(=O)NC(C(=O)NCCc1nc(-c2nc(C(=O)NCCC[S+](C)C)cs2)cs1)C(C)O)C(O[C@@H]1O[C@@H](CO)[C@@H](O)[C@H](O)[C@@H]1O[C@H]1O[C@H](CO)[C@@H](O)[C@H](OC(N)=O)[C@@H]1O)c1cnc[nH]1` (some centres not stated) it is 1.68%.
Consider `CC(=O)OC1CN2CCC1CC2` (configuration not stated), for which the growth inhibition was 1.26%.
For the compound `COc1cc2c(cc1OC)[C@@]13CCN4CC5=CCO[C@H]6CC(=O)N2[C@H]1[C@H]6[C@H]5C[C@H]43`, the growth inhibition is 1.58%.
Regarding `C/C=C(\C)C(=O)N[C@@H](c1ccccc1)[C@@H](O)C(=O)O[C@H]1C[C@@]2(O)[C@@H](OC(=O)c3ccccc3)[C@@H]3[C@]4(OC(C)=O)CO[C@@H]4C[C@H](O)[C@@]3(C)C(=O)[C@H](OC(C)=O)C(=C1C)C2(C)C`, the growth inhibition turned out to be 0.972%.
Same read-out and setting: the figure for `CN1[C@@H]2C[C@@H](OC(=O)[C@H](CO)c3ccccc3)C[C@H]1[C@@H]1O[C@@H]12` is -9.6%; for `CC(C)NCC(O)c1ccccc1Cl` (configuration not stated) it is 0.486%.
In the case of `CC[C@@]1(O)C(=O)OCc2c1cc1n(c2=O)Cc2cc3ccccc3nc2-1`, the growth inhibition came to 2.42%.
For the compound `CN(C)C(=O)Oc1ccc[n+](C)c1`, the growth inhibition is 1.15%.
Same read-out and setting: the figure for `CCN(C)C(=O)Oc1cccc([C@H](C)N(C)C)c1` is -2.42%; for `C#C[C@]1(O)CC[C@H]2[C@@H]3CCC4=CC(=O)CC[C@]4(C)[C@H]3CC[C@@]21C` it is 2.6%; for `OC(c1ccccc1)(c1ccccc1)C1CCNCC1` it is 0.144%.
In the case of `O=P1(N(CCCl)CCCl)NCCCO1` (configuration not stated), the growth inhibition was -1.97%.
For `CC[C@@H](C(N)=O)N1CCCC1=O`, the growth inhibition was -0.784%.
On to `CN1C(=O)CCS(=O)(=O)C1c1ccc(Cl)cc1` (configuration not stated), for which the growth inhibition is -0.17%.
Turning to `O=C(O)c1nn(Cc2ccc(Cl)cc2Cl)c2ccccc12`, the growth inhibition was -3.75%.
With `CNC1CC(N)C(O)C(OC2OC(CO)C(O)C3OC4(OC(C(N)CO)C(O)C(O)C4O)OC23)C1O` (configuration not stated), the growth inhibition turned out to be 1.16%.
For the compound `CN(C)[C@@H]1C(=O)C(C(N)=O)=C(O)[C@@]2(O)C(=O)C3=C(O)c4c(O)cccc4[C@@](C)(O)[C@H]3[C@H](O)[C@@H]12`, the growth inhibition was -1.25% and -0.24%.
The same measure, in the same setting: the figure for `O=c1[nH]c2ccccc2n1CCCN1CCC(n2c(=O)[nH]c3cc(Cl)ccc32)CC1` is -2.62%.
`CN1C(=O)COc2c(C(=O)NC3CN4CCC3CC4)cc(Cl)cc21` (configuration not stated): the growth inhibition amounted to 3.53%.

A further assay relates to SUDIPGXIII (diffuse intrinsic pontine glioma line)
The assay is described as above. The following applies: 33 µM. The procedure, abridged:
as §1
On to `C#C[C@]1(O)C=C[C@H]2[C@@H]3CCC4=CC(=O)CC[C@@H]4[C@H]3CC[C@@]21CC`, for which the growth inhibition was found to be 0.6%.
For the compound `NCC(O)c1ccc(O)cc1` (configuration not stated), the growth inhibition was -3%.
Regarding `COc1ccc(OC)c(C(O)C(C)N)c1` (configuration not stated), the growth inhibition was -0.103%.
On to `CC(C)c1c(CN(C)C(C)Cc2ccccc2)n(C)n(-c2ccccc2)c1=O` (configuration not stated), for which the growth inhibition was determined as 2.29%.
On the same count and under the same terms, the figure for `Cc1cccc(C)c1NC1=NCCCS1` is 0.0734%; for `CN(C)C1C(=O)C(C(N)=O)=C(O)C2(O)C(=O)C3=C(O)c4c(O)cccc4C(C)(O)C3CC12` (configuration not stated) it is -1.63%; for `Nc1nc(N)nc(NC2CC2)n1` it is 0.454%.
`C=CC[C@]1(O)CC[C@H]2[C@@H]3CCC4=CC(=O)CCC4=C3C=C[C@@]21C`: the growth inhibition was determined as 2.31%.
For `COc1ccc(C(=O)N2CCCC2=O)cc1`, the growth inhibition was -1.15%.
Same read-out and setting: the figure for `N[C@@H]1C[C@H]1c1ccccc1.N[C@H]1C[C@@H]1c1ccccc1` is 0.0986%.
Take `Cn1c(CCCC(=O)O)nc2cc(N(CCCl)CCCl)ccc21`: the growth inhibition was -0.487%.
Still for that read-out and setting: the figure for `C[C@]12CC[C@H](O)CC1=CC[C@@H]1[C@@H]2CC[C@]2(C)C(=O)CC[C@@H]12` is 1.67%; for `C[C@@H]1O[C@@H](O[C@H]2C[C@@H](O)[C@]3(CO)[C@H]4[C@H](O)C[C@]5(C)[C@@H](C6=CC(=O)OC6)CC[C@]5(O)[C@@H]4CC[C@]3(O)C2)[C@H](O)[C@H](O)[C@H]1O` it is 45.3%.
As to `CCC1=C[C@H]2CN3CCc4c([nH]c5ccccc45)[C@](C(=O)OC)(C2)[C@H]13`, the growth inhibition was -2.44%.
On the same count and under the same terms, the figure for `C[C@]12CC[C@H]3[C@@H](CC[C@@]45O[C@@H]4C(O)=C(C#N)C[C@]35C)[C@@H]1CC[C@@H]2O` is -1.34%.
Take `CCCCCCCCCCCCCCCC[n+]1ccccc1`: the growth inhibition is 72.8%.
The same measure, in the same setting: the figure for `CC(NC(C)(C)C)C(=O)c1cccc(Cl)c1` (configuration not stated) is 0.264%; for `C=CCN.ClCC1CO1` (configuration not stated) it is 0.672%; for `CC(O)(CS(=O)(=O)c1ccc(F)cc1)C(=O)Nc1ccc(C#N)c(C(F)(F)F)c1` (configuration not stated) it is 1.16%.
Consider `C[C@]12CCC(=O)C=C1C=C[C@@H]1[C@@H]2CC[C@@]2(C)[C@H]1CC[C@@]2(O)CCC(=O)O`, for which the growth inhibition is -0.386%.
On to `Cc1c(N)nc(C(CC(N)=O)NCC(N)C(N)=O)nc1C(=O)NC(C(=O)NC(C)C(O)C(C)C(=O)NC(C(=O)NCCc1nc(-c2nc(C(=O)NCCC[S+](C)C)cs2)cs1)C(C)O)C(O[C@@H]1O[C@@H](CO)[C@@H](O)[C@H](O)[C@@H]1O[C@H]1O[C@H](CO)[C@@H](O)[C@H](OC(N)=O)[C@@H]1O)c1cnc[nH]1` (some centres not stated), for which the growth inhibition came to 4.14%.
As to `CC(=O)OC1CN2CCC1CC2` (configuration not stated), the growth inhibition amounted to 0.846%.
Regarding `COc1cc2c(cc1OC)[C@@]13CCN4CC5=CCO[C@H]6CC(=O)N2[C@H]1[C@H]6[C@H]5C[C@H]43`, the growth inhibition was 10.4%.
As for `C/C=C(\C)C(=O)N[C@@H](c1ccccc1)[C@@H](O)C(=O)O[C@H]1C[C@@]2(O)[C@@H](OC(=O)c3ccccc3)[C@@H]3[C@]4(OC(C)=O)CO[C@@H]4C[C@H](O)[C@@]3(C)C(=O)[C@H](OC(C)=O)C(=C1C)C2(C)C`, the growth inhibition came to 4.19%.
The same measure, in the same setting: the figure for `CN1[C@@H]2C[C@@H](OC(=O)[C@H](CO)c3ccccc3)C[C@H]1[C@@H]1O[C@@H]12` is 0.487%.
Turning to `CC(C)NCC(O)c1ccccc1Cl` (configuration not stated), the growth inhibition is -0.265%.
Consider `CC[C@@]1(O)C(=O)OCc2c1cc1n(c2=O)Cc2cc3ccccc3nc2-1`, for which the growth inhibition came to 2.77%.
Still for that read-out and setting: the figure for `CN(C)C(=O)Oc1ccc[n+](C)c1` is -0.0947%.
Turning to `CCN(C)C(=O)Oc1cccc([C@H](C)N(C)C)c1`, the growth inhibition was -0.000881%.
As for `C#C[C@]1(O)CC[C@H]2[C@@H]3CCC4=CC(=O)CC[C@]4(C)[C@H]3CC[C@@]21C`, the growth inhibition worked out at 0.296%.
In the case of `OC(c1ccccc1)(c1ccccc1)C1CCNCC1`, the growth inhibition turned out to be 1.52%.
In the case of `O=P1(N(CCCl)CCCl)NCCCO1` (configuration not stated), the growth inhibition was -0.0596%.
The same measure, in the same setting: the figure for `CC[C@@H](C(N)=O)N1CCCC1=O` is 0.999%; for `CN1C(=O)CCS(=O)(=O)C1c1ccc(Cl)cc1` (configuration not stated) it is -0.0547%; for `O=C(O)c1nn(Cc2ccc(Cl)cc2Cl)c2ccccc12` it is -0.117%.
Same read-out and setting: the figure for `CNC1CC(N)C(O)C(OC2OC(CO)C(O)C3OC4(OC(C(N)CO)C(O)C(O)C4O)OC23)C1O` (configuration not stated) is -0.132%; for `CN(C)[C@@H]1C(=O)C(C(N)=O)=C(O)[C@@]2(O)C(=O)C3=C(O)c4c(O)cccc4[C@@](C)(O)[C@H]3[C@H](O)[C@@H]12` it is 1.12% and 0.41%.
Turning to `O=c1[nH]c2ccccc2n1CCCN1CCC(n2c(=O)[nH]c3cc(Cl)ccc32)CC1`, the growth inhibition is -2.52%.
As for `CN1C(=O)COc2c(C(=O)NC3CN4CCC3CC4)cc(Cl)cc21` (configuration not stated), the growth inhibition came to 1.12%.
